Experimental data from PubChem BioAssay (NCATS).
Results filed as inconclusive are left out. Where a call stands in place of a potency, no number is given. Unmarked numbers belong to inactive results. Calls of active or inactive are those of the source. Calls follow the shape of the dose curve; as a rule, active = well fitted curve in the direction sought with a large enough effect; inconclusive = small, poorly fitted or top-dose-only effect, or another doubt; inactive = no such curve, though single readings can be large; an effect the other way counts as inactive or inconclusive. Peptide text beside a SMILES is read from it. * marks the point of attachment. AFC = O=c1cc(C(F)(F)F)c2ccc(N*)cc2o1

What was measured:
[1] = target: Cellular tumor antigen p53 (Homo sapiens) (UniProt P04637); test: Primary qHTS for small molecule compounds that upregulate eGFP-tagged delta133p53alpha (in N-terminal) cells. (AID 2060322); settings: NCI-H358 eGFP-delta133p53alpha fluorescence, 24 h; activation: stronger effect = higher value; also: nearly all actives have a fitted effect of over 75% in size; also: potency is read from the fitted curve at half-maximal effect;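 as to activation: cells pre-induced with doxycycline then dosed without doxycycline; series mostly up to about 56 µM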
Method in brief: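 NCI-H358 cells pre-induced 24 h with 10 ng/ml doxycycline for eGFP-delta133p53alpha, plated dox-free and exposed 24 h at 37C to titrated compounds. Fixed, Hoechst-stained; gated GFP peak intensity by laser scanning cytometry, normalized to DMSO (0%) and 57.5 uM 5-azacytidine (100%).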

[2] = target: Aldehyde dehydrogenase, mitochondrial (Homo sapiens) (UniProt P05091); test: qHTS for Inhibitors of the Aldehyde Dehydrogenase Family (ALDH2) Primary screen (AID 2061308); also: nearly all actives have a fitted effect of over 55% in size
[3] = target: Retinaldehyde dehydrogenase 3 (Homo sapiens) (UniProt P47895); test: qHTS for Inhibitors of the Aldehyde Dehydrogenase Family (ALDH1A3) Primary screen (AID 2061315)

Sequence of Cellular tumor antigen p53 (Homo sapiens) (P04637 whole entry, looked up): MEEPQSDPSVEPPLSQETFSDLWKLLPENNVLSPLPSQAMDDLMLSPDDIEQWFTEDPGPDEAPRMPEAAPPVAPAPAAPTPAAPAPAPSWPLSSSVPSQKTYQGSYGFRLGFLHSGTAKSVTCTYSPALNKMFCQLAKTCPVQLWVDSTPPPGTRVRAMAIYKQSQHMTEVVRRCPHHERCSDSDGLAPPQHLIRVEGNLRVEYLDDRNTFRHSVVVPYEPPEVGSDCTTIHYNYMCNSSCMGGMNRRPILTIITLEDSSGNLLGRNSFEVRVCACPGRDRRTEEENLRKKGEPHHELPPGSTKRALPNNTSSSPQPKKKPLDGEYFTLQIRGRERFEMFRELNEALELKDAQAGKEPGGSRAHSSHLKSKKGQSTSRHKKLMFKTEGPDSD

Compound	activation [1]	Potency [2]	Potency [3]	activity change, negative = inhibition [2]	activity change, negative = inhibition [3]	Potency [1]
C[C@H](CN1CCCC1)C(=O)c1ccc(C(F)(F)F)cc1	21%	inactive	inactive	–	–	–
Cc1cc2sc(NC(=O)Cc3ccccc3)nc2cc1Cl	-6.25%	inactive	inactive	–	–	–
CC(=O)O[C@@H]1C[C@]2(C)[C@@]3(CCC4[C@@]5(C)CC[C@H](O[C@@H]6O[C@H](C(=O)O)[C@@H](O)[C@H](OC7OC(CO)C(O)C(O)[C@H]7O[C@@H]7O[C@@H](C)[C@H](O)[C@@H](O)[C@H]7O[C@@H]7OC[C@](O)(CO)[C@H]7O)[C@H]6OC6OC(CO)C(O)C(O)C6O)C(C)(C)C5CC[C@]42C)OC[C@@]12CCC(C)(C)CC23 (some centres not stated)	-16%	–	–	9.13% [at 11.2 µM]	6.07% [at 11.2 µM]	–
CC1OC(OC2CCC3(C)C(CCC4(C)C3CC=C3C5CC(C)(C)CCC5(C(=O)OC5OC(CO)C(O)C(O)C5O)CCC34C(=O)O)C2(C)C)C(O)C(O)C1O (configuration not stated)	0.763%	inactive	inactive	–	–	–
C=C1[C@@H]2CC[C@@H]3[C@@](CCC4C(C(=O)O)(C(=O)O)C[C@@H](O[C@@H]5O[C@H](CO)[C@@H](O)[C@H](O)[C@H]5OC(=O)CC(C)C)C[C@]43C)(C2)[C@H]1O (some centres not stated)	-16%	inactive	inactive	–	–	–
O=C(NCCN1CCCC1)c1cc(-c2ccc(CN3CCOCC3)cc2)nc2ccc(F)cc12	3.67%	inactive	inactive	–	–	–
COc1ccc2c(c1)C(C(=O)N(Cc1ccc(N(C)C)cc1)c1ccc(C(C)C)cc1)CCC2 (configuration not stated)	1%	inactive	inactive	–	–	–
C=CC(C)(O)CC/C=C(\C)C(=O)O[C@@H]1[C@@H](O)[C@H](OC(C)(C=C)CC/C=C(\C)C(=O)O)O[C@H](CO)[C@H]1OC(=O)/C(C)=C/CCC(C)(O)C=C (some centres not stated)	9.92%	inactive	inactive	–	–	–
COc1ccc(CCO[C@@H]2O[C@H](CO[C@@H]3OC[C@H](O)[C@H](O)[C@H]3O)[C@@H](O)[C@H](O)[C@H]2O)cc1	-20.6%	inactive	inactive	–	–	–
COc1c2cc(c(O)c1OC)-c1cc(ccc1O)CCC(O)CCCC2 (configuration not stated)	11.5%	inactive	inactive	–	–	–
CN1CCN(C(=O)c2ccc3cc(CCNc4ncnc5ccc(C#N)cc45)ccc3c2)CC1	-12.3%	inactive	inactive	–	–	–
COC(=O)CC(O)CC(O)/C=C/c1c(C)ccc2c1C(O)CC(C)C2 (configuration not stated)	-14.5%	inactive	inactive	–	–	–
CC(=O)N[C@@H](CC(C)C)C(=O)N[C@@H](CCC(=O)O)C(=O)N[C@@H](CCC(=O)O)C(=O)N[C@@H](CC(=O)O)C(=O)Nc1ccc2c(C(F)(F)F)cc(=O)oc2c1 (Ac-LEED-{AFC})	2.33%	inactive	inactive	–	–	–
COC1CC(=O)C23C(=O)NC(Cc4c[nH]c5ccccc45)C2C(C)C2(C)OC2C3/C=C/CC(C)CC1O (configuration not stated)	–	inactive	inactive	–	–	13.1 µM (active)
Cc1cc(CO)c(O)c(C(=O)CC2CC(=O)NC(=O)C2)c1	-5.34%	inactive	inactive	–	–	–
C/C1=C\C[C@H](O[C@@H]2O[C@H](CO)[C@@H](O)[C@H](O)[C@H]2O)/C(C)=C/[C@H]2OC(=O)[C@H](C)[C@@H]2CC1	-8.04%	inactive	inactive	–	–	–
CCCC1=CC2=C(CO1)C(=O)C(C)(O)C(OC(=O)c1c(C)cc(OC)cc1O)C2 (configuration not stated)	-1.53%	inactive	inactive	–	–	–
Cc1ccccc1N1CCN(S(=O)(=O)C[C@]23CC[C@H](C[C@@H]2NC(=O)[C@@H](N)CCS(C)(=O)=O)C3(C)C)CC1	3.67%	inactive	inactive	–	–	–
COc1cc2ncnc(Nc3cccc(I)c3)c2cc1OC	–	inactive	inactive	–	–	12 µM (active)
CC1=C2CC3OC3(C)CCC3OC3(C)CC2OC1=O (configuration not stated)	9.82%	inactive	inactive	–	–	–
CC(C)=C[C@@H]1[C@H](CO[C@@H]2O[C@H](CO)[C@@H](O)[C@H](O)[C@H]2O)C1(C)C	-9.82%	inactive	inactive	–	–	–
C[C@@H]1[C@H]2[C@H](O[C@@H]3O[C@H](CO)[C@@H](O)[C@H](O)[C@H]3O)OC=C(C(=O)O)[C@H]2C[C@@H]1OC(=O)/C=C/c1ccc(O)cc1	18.8%	inactive	inactive	–	–	–
C=C1C(=O)O[C@@H]2[C@H]1[C@H](O)C[C@]1(C)[C@@H](O)CC=C(C)[C@@H]21	–	inactive	inactive	–	–	15.1 µM (active)
O=C(O)/C=C/c1ccc2occc2c1O[C@@H]1O[C@H](CO)[C@@H](O)[C@H](O)[C@H]1O	8.4%	inactive	inactive	–	–	–
CC1=C2C(=O)C=C(CO)C2[C@H]2OC(=O)[C@H](C)[C@@H]2[C@@H](OC(=O)Cc2ccc(O)cc2)C1 (some centres not stated)	-11.6%	inactive	inactive	–	–	–
CC(C)C(O)(CO)CCO[C@@H]1O[C@H](CO[C@H]2OC[C@](O)(CO)[C@H]2O)[C@@H](O)[C@H](O)[C@H]1O (some centres not stated)	-13%	inactive	inactive	–	–	–
C/C1=C\CC[C@]2(C)O[C@H]2C(=O)c2c(C)coc2C1	20.5%	inactive	inactive	–	–	–
CC1=CC(=O)C2(OC3OC(C)C(O)C(OC(=O)/C=C/c4ccccc4)C3O)C=COC(OC3OC(CO)C(O)C(O)C3O)C12 (configuration not stated)	-13.7%	inactive	inactive	–	–	–
C[C@]12CC[C@@H]3c4ccc(O[C@@H]5O[C@H](C(=O)O)[C@@H](O)[C@H](O)[C@H]5O)cc4CC[C@H]3[C@@H]1CCC2=O	-7%	inactive	inactive	–	–	–
